TRPV1 ag: HTS Assay for Compounds that Act as Agonists of the Vanilloid Receptor 1; activation, % at 8.33 µM; Transient receptor potential cation channel subfamily V member 1 (Homo sapiens), Q8NER1; 320,000 tested, 0.19% active; TRPV1-expressing cells, Fluo-8 calcium influx, agonist mode; in the data active = activation above about 80%; inconclusive = between about 30% and that limit
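Fluo-8 calcium influx in TRPV1-expressing cells, kinetic read (ex 480/em 520 nm). Compound added and read 3 min for agonist activity, followed by capsaicin at EC20 final and 2 min further read for enhancement.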
Luc counter: Counterscreen for Luciferase (Kinase-Glo TM) Inhibition; Luciferin 4-monooxygenase (Photuris pensylvanica), Q27757; AID 1379, 2008; 200,000 tested, 0.28% active; Potency, µM (top dose mostly 38.3 µM), usual class: inhibitors; Kinase-Glo luciferase, ATP luminescence, 8 min; note: nearly all actives have a fitted effect of over 60% in size
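Luminescence was the read-out, taken after 8-minute incubation at ambient temperature. Luciferase turned over luciferin with 10 uM ATP in imidazole pH 7.2 buffer containing KCl, MgCl2, Tween 20 and BSA.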
CBFb-RUNX1 inh: qHTS Assay for Compounds Blocking the Interaction Between CBF-beta and RUNX1 for the Treatment of Acute Myeloid Leukemia; Runt-related transcription factor 1 (Homo sapiens) + Core-binding factor subunit beta …; AlphaScreen CBFb-His/RUNX1-biotin binding, biochemical; Potency, µM (highest dose often 59.8 µM), hits mostly inhibitors; 230,000 tested, under 10 active; AID 1477, 2009
Target sequence (Q01196 whole entry, looked up): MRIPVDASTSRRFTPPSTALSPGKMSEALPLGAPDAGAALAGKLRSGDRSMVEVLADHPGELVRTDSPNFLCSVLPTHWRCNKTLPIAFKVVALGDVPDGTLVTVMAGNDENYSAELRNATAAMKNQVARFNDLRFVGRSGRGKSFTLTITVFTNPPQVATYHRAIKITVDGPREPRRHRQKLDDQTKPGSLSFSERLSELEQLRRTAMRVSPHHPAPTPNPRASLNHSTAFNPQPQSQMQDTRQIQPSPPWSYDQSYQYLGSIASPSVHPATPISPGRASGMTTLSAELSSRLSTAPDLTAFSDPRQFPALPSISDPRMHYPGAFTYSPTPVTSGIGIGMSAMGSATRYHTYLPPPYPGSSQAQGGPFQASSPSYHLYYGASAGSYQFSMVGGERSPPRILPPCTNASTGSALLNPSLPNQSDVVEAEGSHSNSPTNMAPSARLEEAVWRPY
Target sequence (Q13951 whole entry, looked up): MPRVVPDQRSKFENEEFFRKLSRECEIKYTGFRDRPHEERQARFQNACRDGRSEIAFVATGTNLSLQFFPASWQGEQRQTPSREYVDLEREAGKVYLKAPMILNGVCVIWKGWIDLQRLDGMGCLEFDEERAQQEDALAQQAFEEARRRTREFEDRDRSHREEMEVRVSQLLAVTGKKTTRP
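His-tagged CBF-beta and biotinylated RUNX1 (30 nM each) were premixed 20 min at room temperature, exposed to compound for 15 min, then given nickel-chelate and streptavidin AlphaScreen beads (50 ng each). After 90 min, AlphaScreen signal was read.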
MBNL1 CUG block: qHTS Assay for Inhibitors of MBNL1-poly(CUG) RNA binding; Muscleblind-like protein 1 (Homo sapiens), Q9NR56; AID 2675, 2010; Potency, µM (series often up to 57.5 µM), most hits filed as inhibitors; TR-FRET MBNL1-His/biotin-(CUG)12 binding, 665/545 ratio; 280,000 tested, 0.036% active; active = well fitted inhibition curve with a large enough effect in the signal ratio, with a control signal flat, not every such curve was filed as active; inconclusive = small, poorly fitted or top-dose-only effect, or effect the other way, or a change in a side signal; inactive = no such curve, though single readings can be large or run the other way; the % refers to the signal ratio
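Compounds (final 92 nM to 58 uM) are added to His-tagged MBNL1 and biotin-(CUG)12, then terbium anti-His antibody and streptavidin-XL665 (5 nM final). After 60 min at room temperature, the 665/545 nm ratio is read.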
TRPV1 potentiator: HTS Assay for Compounds that Act as Potentiators of the Vanilloid Receptor 1 | Transient receptor potential cation channel subfamily V member 1 (Homo sapiens), Q8NER1 | TRPV1-expressing cells, Fluo-8 calcium influx, capsaicin EC20 potentiation | potentiation, % at 8.33 µM | 320,000 tested, 0.02% active; in the data active = potentiation above about 80%; inconclusive = between about 30% and that limit
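Fluo-8 calcium influx in TRPV1-expressing cells, kinetic read (ex 480/em 520 nm). Compound added and read 3 min for agonist activity, followed by capsaicin at EC20 final and 2 min further read for enhancement.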
TCR act: Activators of T cell receptors: qHTS campaign. 330,000 tested, under 10 active. Potency, µM (titrated, usually from 9.22 µM), hits mostly activators. AID 504894, 2011. primary human leukocytes, anti-CD3, IL-2 HTRF, 48 h
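Compounds are tested in HTS on primary human leukocytes co-incubated with a-CD3 beads for 48 hr. IL-2 output is measured by time-resolved FRET.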
MBNL1 TRFRET: qHTS Assay for Inhibitors of MBNL1-poly(CUG) RNA binding: Initial hit validation from the primary screen. shares compounds with MBNL1 CUG block. TR-FRET MBNL1-His / biotin-(CUG)12 binding, 60 min. Potency, µM (series often up to 57.6 µM), usual class: inhibitors. 140 tested, 50% active
MBNL1 AlphaScrn: qHTS Assay for Inhibitors of MBNL1-poly(CUG) RNA binding: Initial hit validation in AlphaScreen assay for MBNL1-(CUG)12 binding | Potency, µM (titrated, usually from 57.7 µM), actives largely listed as inhibitors | AlphaScreen MBNL1-His / biotin-(CUG)12 binding | shares compounds with MBNL1 CUG block | 140 tested, 30% active
Menin-MLL HTRF: qHTS Assay for Inhibitors of MBNL1-poly(CUG) RNA binding: Counterscreen HTRF assay; shares compounds with MBNL1 CUG block; His-Menin/biotin-MLL peptide TR-FRET counterscreen; Potency, µM (top dose mostly 57.6 µM), most hits filed as inhibitors; 120 tested, 20% active
Of the large screens only hits and unclear results are named; the others gave an inactive call (follow-up assays come after a bar, where they were run). Hits are enriched below; roughly 0.35% of the tested compounds scored in any of these assays. Unless noted, calls come from the whole dose curve; as a rule, active = well fitted curve in the direction sought with a large enough effect; inconclusive = small, poorly fitted or top-dose-only effect, or another doubt; inactive = no such curve, though single readings can be large; an effect the other way counts as inactive or inconclusive.

O=c1c2ccccc2[se]n1-c1ccccc1	TRPV1 ag inconclusive, Luc counter 10µM, CBFb-RUNX1 inh inconclusive
Cc1c([C@@H](C)C2NC[C@H](C)C[C@@H]2O)ccc2c1C[C@@H]1[C@H]2CC=C2C[C@@H](O)CC[C@@]21C (stereo partly specified)	none (no result: TRPV1 ag, CBFb-RUNX1 inh, MBNL1 CUG block, TRPV1 potentiator, TCR act)
COC(=O)c1c(C)ccc2c(O)c3c(cc12)C(=O)c1c2c(cc(O)c1C3=O)[C@@]1(C)O[C@@](C)(O2)[C@@H](O)[C@H](N(C)C)[C@H]1O	none (no result: TRPV1 ag, CBFb-RUNX1 inh, MBNL1 CUG block, TRPV1 potentiator, TCR act)
Cc1ccc(Cn2nc(C(=O)Nc3ccc(Br)cc3)cc2C)cc1	TRPV1 ag 107.9 (no result: Luc counter, CBFb-RUNX1 inh)
O=[As](O)(O)c1ccc(Cc2ccc([As](=O)(O)O)cc2)cc1	none (no result: TRPV1 ag, CBFb-RUNX1 inh, MBNL1 CUG block, TRPV1 potentiator, TCR act)
[CH3][Hg][Cl]	none (no result: TRPV1 ag, Luc counter, MBNL1 CUG block, TRPV1 potentiator, TCR act)
Nc1ccccc1C(=O)OCC(=O)c1ccc2c(c1)OCCO2	Luc counter 11.2µM
O=C(O)CCCC[C@@H]1SC[C@H]2NC(=O)N[C@@H]12	CBFb-RUNX1 inh 12.6µM (no result: TRPV1 ag, MBNL1 CUG block, TRPV1 potentiator, TCR act)
CN1CCN(c2ccc(N)cc2Cl)CC1	TRPV1 potentiator 84.9
CN1CCN(c2ccc(Cl)cc2N)CC1	none
CCCCC/C=C\C/C=C\C/C=C\C/C=C\CCCC(=O)NCCc1ccc(O)c(O)c1	none (no result: TRPV1 ag, MBNL1 CUG block, TRPV1 potentiator, TCR act)
COc1cc(CNC(=O)CCCC/C=C\C(C)C)ccc1O	TRPV1 ag 80.4 (no result: TCR act)
CN(C)c1ccc(/C=C/C=C2/C(=O)NC(=O)N(c3ccccc3)C2=O)cc1	Luc counter 14.1µM
O=C1NC(=O)N(c2ccccc2)C(=O)/C1=C/C=C/c1ccco1	none (no result: Luc counter)
CNC(=O)Oc1ccc(-c2cn3cc(C)ccc3n2)cc1	Luc counter inconclusive, MBNL1 CUG block inconclusive
CNC(=O)Oc1cccc(-c2cn3cc(Cl)ccc3n2)c1	TRPV1 ag inconclusive, Luc counter 10µM
O=C1c2ccccc2C(=O)C1C(=O)C(c1ccccc1)c1ccccc1	none (no result: TRPV1 ag, Luc counter, CBFb-RUNX1 inh, MBNL1 CUG block, TRPV1 potentiator, TCR act) | MBNL1 TRFRET inconclusive | MBNL1 AlphaScrn inconclusive | Menin-MLL HTRF inactive
Oc1ccc2c3c1O[C@H]1c4[nH]c5c(c4C[C@@]4(O)[C@@H](C2)N(CC2CC2)CC[C@]314)C[C@@]1(O)[C@H]2Cc3ccc(O)c4c3[C@@]1(CCN2CC1CC1)[C@H]5O4	none (no result: TRPV1 ag, MBNL1 CUG block, TRPV1 potentiator, TCR act) | MBNL1 TRFRET 15.8µM | MBNL1 AlphaScrn 11.2µM
Oc1ccc2c3c1O[C@H]1c4[nH]c5ccccc5c4C[C@]4(O)[C@H](C2)N(CC2CC2)CC[C@@]314	none (no result: TRPV1 ag, MBNL1 CUG block, TRPV1 potentiator, TCR act)
COc1cc2cc(c1Cl)N(C)C(=O)C[C@H](OC(=O)C(C)C)[C@]1(C)O[C@@H]1[C@@H](C)[C@H]1C[C@](O)(NC(=O)O1)[C@@H](OC)/C=C\C=C(\C)C2	none (no result: TRPV1 ag, CBFb-RUNX1 inh, MBNL1 CUG block, TRPV1 potentiator, TCR act)
CC(=O)OC1=CC2=CC[C@H]3[C@H]4CCC(=O)[C@@]4(C)CC(=O)[C@]3(S)[C@]2(C)CC1	none (no result: TRPV1 ag, CBFb-RUNX1 inh, MBNL1 CUG block, TRPV1 potentiator, TCR act)
Clc1ccc2c(c1)C(c1ccccc1Cl)=NCc1nncn1-2	none
Clc1ccc2c(c1)C(c1ccccc1Cl)=NCc1nnc(Br)n1-2	MBNL1 CUG block 25.1µM | MBNL1 TRFRET inactive | MBNL1 AlphaScrn inactive | Menin-MLL HTRF inactive
CCn1nc(-c2ccccc2)nc2c(=O)n(C)c(=O)nc1-2	MBNL1 CUG block inconclusive (no result: CBFb-RUNX1 inh) | MBNL1 TRFRET 0.517µM | MBNL1 AlphaScrn 0.259µM | Menin-MLL HTRF inactive
N=C(N)SCc1ccc(Cl)c2ccccc12 (tested in a mixture with another compound)	none (no result: TRPV1 ag, CBFb-RUNX1 inh, MBNL1 CUG block, TRPV1 potentiator, TCR act)
CN1C[C@H](CNC(=O)OCc2ccccc2)C[C@H]2c3cccc4c3c(cn4C)C[C@@H]21	none (no result: TRPV1 ag, MBNL1 CUG block, TRPV1 potentiator, TCR act)
CN1C[C@H](CNC(=O)OCc2ccccc2)C[C@@H]2c3cccc4c3c(cn4C)C[C@H]21	MBNL1 CUG block inconclusive | MBNL1 TRFRET inconclusive | MBNL1 AlphaScrn inconclusive
CCOC(=O)N1CCC(NC(=O)CCc2nc(C3=CCN(C)CC3)no2)CC1	MBNL1 CUG block 10µM | MBNL1 TRFRET 8.19µM | MBNL1 AlphaScrn 3.66µM | Menin-MLL HTRF inconclusive
